# Unmarked numbers belong to inactive results.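 How the source made its calls: active = growth AUC significantly below the DMSO wells by Dunnett test; inactive = the rest.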
# Tested on: Carnobacterium 1 (Carnobacterium gallinarum)
# Test: relative growth (AUC of 72 h growth curve relative to DMSO control, dAUC) (ratio); higher = more growth (less inhibition), active = hit call of the paper
# Conditions: 20 µM
# Experimental: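 Environmental bacterial isolates (Iceland stream sediment and Silwood Park soil) and whole stream-sediment communities were grown in LB from a 1:100 dilution with each pesticide at 20 µM (1% DMSO). A600 was read hourly for 72 h and the area under a spline-fitted growth curve (AUC) was computed. dAUC is the mean AUC of 3 biological replicates divided by the mean AUC of the DMSO controls. Significance was tested by Dunnett's test against the DMSO control.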
row,Compound,relative growth
1,CNC(=O)ON=C(C)SC,1.18
2,CC1(C)C(C=C(Cl)Cl)C1C(=O)OC(C#N)c1cccc(Oc2ccccc2)c1 (stereo not given),1.32
3,O=[N+]([O-])c1cc(C(F)(F)F)c(Cl)c([N+](=O)[O-])c1Nc1ncc(C(F)(F)F)cc1Cl,0.00939 (active)
4,CNC(=O)c1cc(C#N)cc(C)c1NC(=O)c1cc(Br)nn1-c1ncccc1Cl,0.896
5,CC[C@H](C)C1O[C@]2(C=C[C@@H]1C)C[C@@H]1C[C@@H](C/C=C(\C)[C@@H](O[C@H]3C[C@H](OC)[C@@H](O[C@H]4C[C@H](OC)[C@H](NC)[C@H](C)O4)[C@H](C)O3)[C@@H](C)/C=C/C=C3\CO[C@@H]4[C@H](O)C(C)=C[C@@H](C(=O)O1)[C@]34O)O2 (stereo not given in full),0.609
6,C[N+]1(C)CCCCC1,1.2
7,CO/C=C(/C(=O)OC)c1ccccc1COc1cccc(C(F)(F)F)n1,0.98
8,COc1cccc(C(=O)NN(C(=O)c2cc(C)cc(C)c2)C(C)(C)C)c1C,0.863
9,Cc1cc(C)c(C2=C(OC(=O)CC(C)(C)C)C3(CCCC3)OC2=O)c(C)c1,1.01
10,CCSC(C)CC1CC(=O)C(/C(CC)=N/OC/C=C/Cl)=C(O)C1 (mixture of isomers),1.27
11,Cc1cc(C(F)(C(F)(F)F)C(F)(F)F)ccc1NC(=O)c1cccc(I)c1C(=O)NC(C)(C)CS(C)(=O)=O,0.956
12,Cc1nnc(-c2ccccc2)c(=O)n1N,0.953
13,CCc1cnc(C2=NC(C)(C(C)C)C(=O)N2)c(C(=O)O)c1 (stereo not given),1.06
14,Cc1ccc(/N=C/N(C)/C=N/c2ccc(C)cc2C)c(C)c1,1.24
15,N#Cc1nn(-c2c(Cl)cc(C(F)(F)F)cc2Cl)c(N)c1[S+]([O-])C(F)(F)F (stereo not given),0.821
16,CCCCOC(=O)[C@H](C)Oc1ccc(Oc2ccc(C#N)cc2F)cc1,0.961
17,CN1COCN(Cc2cnc(Cl)s2)/C1=N\[N+](=O)[O-],1.12
18,O=C(NCCc1ncc(C(F)(F)F)cc1Cl)c1ccccc1C(F)(F)F,0.905
19,CNC(=O)Oc1cccc2ccccc12,1.1
20,CC1(C)C(C=C(Cl)Cl)C1C(=O)OCc1cccc(Oc2ccccc2)c1 (stereo not given),0.871

row,Compound,relative growth
1,N#Cc1cc(Br)c(O)c(Br)c1,1.05
2,OC(Cn1cncn1)(c1ccc(F)cc1)c1ccccc1F (stereo not given),1.15
3,CCOCn1c(-c2ccc(Cl)cc2)c(C#N)c(Br)c1C(F)(F)F,1.16
4,CO/C=C(/C(=O)OC)c1ccccc1Oc1cc(Oc2ccccc2C#N)ncn1,1.27
5,CO/N=C(/C(=O)OC)c1ccccc1CO/N=C(\C)c1cccc(C(F)(F)F)c1,0.975
6,CNC(=O)c1cc(Cl)cc(C)c1NC(=O)c1cc(Br)nn1-c1ncccc1Cl,1.24
7,O=C(O)COc1ccc(Cl)cc1Cl,1.06
8,Cc1cccc2sc3nncn3c12,0.911
9,CCOP(=S)(OCC)Oc1cc(C)nc(C(C)C)n1,0.908
10,COC(=O)NC(=S)Nc1ccccc1NC(=S)NC(=O)OC,0.745
11,CC(Oc1ccc(Oc2nc3ccc(Cl)cc3o2)cc1)C(=O)O (stereo not given),1.36
12,CC(C)(C)[C@@H](O)[C@H](Oc1ccc(Cl)cc1)n1cncn1,1.06
13,Cc1cc(C(C#N)c2ccc(Cl)cc2)c(Cl)cc1NC(=O)c1cc(I)cc(I)c1O (stereo not given),0.0215 (active)
14,CC(C)CC(C)c1sccc1NC(=O)c1cn(C)nc1C(F)(F)F (stereo not given),0.721
15,Cc1c(COC(=O)[C@@H]2[C@H](/C=C(\Cl)C(F)(F)F)C2(C)C)cccc1-c1ccccc1 (racemic),1.17
16,CN(C)C(CSS(=O)(=O)O)CSS(=O)(=O)O,1.03
17,CSc1nc(NC(C)C)nc(NC(C)C)n1,0.71
18,O=C1c2ccccc2C(=O)N1SC(Cl)(Cl)Cl,1.03
19,O=C(Nc1ccccc1-c1ccc(Cl)cc1)c1cccnc1Cl,0.968
20,CC[C@H](C)[C@H]1O[C@]2(C=C[C@@H]1C)C[C@@H]1C[C@@H](C/C=C(\C)[C@@H](O[C@H]3C[C@H](OC)[C@@H](O[C@H]4C[C@H](OC)[C@@H](O)[C@H](C)O4)[C@H](C)O3)[C@@H](C)/C=C/C=C3\CO[C@@H]4[C@H](O)C(C)=C[C@@H](C(=O)O1)[C@]34O)O2.CO[C@H]1C[C@H](O[C@H]2[C@H](C)O[C@@H](O[C@@H]3/C(C)=C/C[C@@H]4C[C@@H](C[C@]5(C=C[C@H](C)[C@@H](C(C)C)O5)O4)OC(=O)[C@@H]4C=C(C)[C@@H](O)[C@H]5OC/C(=C\C=C\[C@@H]3C)[C@]54O)C[C@@H]2OC)O[C@@H](C)[C@@H]1O,0.726

# — the supplement of paper PMC12067926
